The values below come from ChEMBL document CHEMBL4513146, “CO-ADD screening of Karazin Kharkiv National University (Ukraine) compounds”.

Measured potencies and affinities stand elsewhere.

As a reminder, the Inhibition is the relative decrease from the control value, in per cent.

One experiment relates to Klebsiella pneumoniae. The conditions noted are these: Concentration 32 ug.mL-1;; ASSAY_TEST Inhibition of Bacterial Growth; detection method Absorption (OD600); MEDIA CAMHB; plate type 384well; NBS; CORNING #3640; time 18 hr.
The next experiment concerns Candida albicans. The conditions noted are these: Concentration 32 ug.mL-1; ASSAY_TEST Inhibition of Fungal Growth; detection method Absorption (OD530).
For a further experiment, the system named is Cryptococcus neoformans. The conditions noted are these: Concentration 32 ug.mL-1; ASSAY_TEST Inhibition of Fungal Growth; detection method Resazurin; Absorption (OD600-OD570); plate type 384well; NBS; CORNING #3640. (In general: Resazurin is reduced to fluorescent resorufin, in cell work by metabolically active cells.)

On to `O=c1n(Cc2cccc(Cl)c2)nc2ccc(-c3ccccc3)nn12`, for which the values for the Inhibition in the experiment on Klebsiella pneumoniae, in the experiment on Candida albicans and in the experiment on Cryptococcus neoformans were 19.54%, 2.36% and -20.37%, respectively.
As to `CCOc1ccc(-n2ccn3c(SCC(=O)NCc4cccc(OC)c4OC)nnc3c2=O)cc1`, the figures for the Inhibition in the experiment with Klebsiella pneumoniae, in the experiment with Candida albicans and in the experiment on Cryptococcus neoformans were 14.82%, 1.5% and -8.08%, respectively.
Regarding `O=S(=O)(c1cccn2cnnc12)N(Cc1cccc(F)c1)c1cccc(Cl)c1`, the Inhibition is reported as 2.34% in the experiment on Klebsiella pneumoniae, 1.27% in the experiment with Candida albicans and -7.2% in the experiment on Cryptococcus neoformans.
On the same counts, the results for `CCC(C)NC(=O)Cn1nc2n(Cc3ccco3)c(=O)c3sccc3n2c1=O` (stereo unspecified) are 10.15%, -0.07% and -9.56%.
With `CCC(C)NC(=O)c1ccc2c(=O)n(C3CC3)c3nn(CC(=O)NC(C)C)c(=O)n3c2c1` (stereo unspecified), the Inhibition is 17.09% in the experiment on Klebsiella pneumoniae, -1.34% in the experiment with Candida albicans and -38.88% in the experiment with Cryptococcus neoformans.
As to `CCOC(=O)c1ccc(NC(=O)CSc2nc3ccccc3n3c(C(C)C)nnc23)cc1`, the Inhibition with Klebsiella pneumoniae is 8.56%; with Candida albicans it was -0.16%; in the experiment on Cryptococcus neoformans it was -11.29%.
Regarding `CCOc1ccccc1NC(=O)Cn1nc2c(N3CCN(c4ccccc4)CC3)nccn2c1=O`, the results for the Inhibition with Klebsiella pneumoniae, in the experiment on Candida albicans and with Cryptococcus neoformans were 5.33%, 7.24% and -7.83%, respectively.
Take `CCOc1ccc(-n2ccn3c(SCC(=O)c4c(C)[nH]c5ccccc45)nnc3c2=O)cc1`: the Inhibition with Klebsiella pneumoniae is on record as 3.78%; with Candida albicans, 2.22%; in the experiment with Cryptococcus neoformans, -13.8%.
For `O=C(Cn1nc2c3c4c(sc3ncn2c1=O)CCCC4)NCc1ccccc1Cl`, the results for the Inhibition with Klebsiella pneumoniae, with Candida albicans and in the experiment on Cryptococcus neoformans were 0.41%, 2.22% and -5.52%, respectively.
Taken in the same sequence, the figures for `Cc1ccc(NC(=O)Cn2nc3ccc(-c4ccc(C)c(C)c4)nn3c2=O)cc1` were 11.7%, -0.59% and -13.68%.
For the molecule `COc1ccc(CN(c2ccc(F)c(F)c2)S(=O)(=O)c2ccc3nncn3c2)cc1`, the Inhibition was 12.63% in the experiment on Klebsiella pneumoniae, 0.74% with Candida albicans and -4.76% in the experiment on Cryptococcus neoformans.
On the same counts, the results for `COc1ccc(C)cc1NC(=O)Cn1nc2ccc(SC(C)(C)C)nn2c1=O` are 5.72%, 3.1% and -12.69%.
